Screening results deposited in PubChem by several laboratories.
Mac1 fbg inh: inhibitors of human CD11b/CD18 binding to fibrinogen | P05107+P11215 | K562 CD11b/CD18 adhesion to fibrinogen, ATPlite luminescence; Mn2+ added to activate the integrin | inhibition, % at 10 µM | 93,000 tested, 0.54% active | AID 1497;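 active = primary inhibition of 50% or more at 10 µM, then 40% or more on retest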
Target sequence (P05107 whole entry, looked up, other chains not shown): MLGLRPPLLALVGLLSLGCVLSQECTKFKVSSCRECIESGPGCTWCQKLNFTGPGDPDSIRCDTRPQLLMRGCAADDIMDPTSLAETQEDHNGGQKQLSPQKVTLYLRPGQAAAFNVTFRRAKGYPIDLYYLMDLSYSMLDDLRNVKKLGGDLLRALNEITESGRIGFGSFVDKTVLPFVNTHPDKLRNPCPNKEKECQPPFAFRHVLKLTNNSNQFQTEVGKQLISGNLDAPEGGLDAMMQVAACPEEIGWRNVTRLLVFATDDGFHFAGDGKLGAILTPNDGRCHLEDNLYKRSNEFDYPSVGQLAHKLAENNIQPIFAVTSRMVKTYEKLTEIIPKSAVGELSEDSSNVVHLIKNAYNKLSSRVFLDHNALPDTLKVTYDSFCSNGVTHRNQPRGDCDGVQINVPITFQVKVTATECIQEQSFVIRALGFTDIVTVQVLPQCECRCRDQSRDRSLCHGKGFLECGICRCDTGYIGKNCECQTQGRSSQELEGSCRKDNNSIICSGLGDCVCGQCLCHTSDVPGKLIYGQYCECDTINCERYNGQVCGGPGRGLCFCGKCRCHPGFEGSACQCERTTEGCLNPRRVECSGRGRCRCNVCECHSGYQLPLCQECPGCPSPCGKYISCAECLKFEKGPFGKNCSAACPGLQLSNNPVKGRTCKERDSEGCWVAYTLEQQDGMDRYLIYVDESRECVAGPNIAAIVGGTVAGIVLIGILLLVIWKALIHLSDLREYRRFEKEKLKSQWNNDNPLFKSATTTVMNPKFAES
CD11b adhes enh: enhancers of human CD11b/CD18 binding to fibrinogen; AID 1499; P05107+P11215; activation, % at 10 µM; K562 CD11b/CD18 adhesion to fibrinogen, ATPlite luminescence; 93,000 tested, 0.07% active;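 active = 10 µM primary screen giving 50% or more activity, confirmed by 40% or more on retest at that dose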
ERa coact pot: ER-alpha (human) coactivator binding potentiation; coactivator binding (% of control), % at 25.6 µM; P03372; 86,000 tested, 1.3% active; TR-FRET ERalpha-LBD/SRC-Cy5 coactivator binding, 2 h; 100 = basal binding, no effect; in the data active = activity above about 200%;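 also: binding measured in presence of low estradiol as agonist stimulus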
FAK inh: blocks human focal adhesion kinase activity; biochemical FAK kinase activity assay; 97,000 tested, 0.84% active; inhibition, %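 (tested at 7 µM)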; Q05397; in the data active = inhibition above about 19%
ERa coact inh: ER-alpha (human) coactivator binding inhibition | P03372 | TR-FRET ER-alpha LBD / SRC-1 peptide, estradiol-bound | inhibition, % at 25.6 µM | 86,000 tested, 1.7% active | AID 629; in the data active = inhibition above about 50%
ERb SRC1 inh: ER-beta (human) coactivator binding inhibition | inhibition, % at 25.6 µM | TR-FRET ER-beta LBD / SRC1-Cy5 peptide binding; receptor agonist-loaded with 1 µM estradiol | AID 633 | 86,000 tested, 1.3% active;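 active = compounds whose percent inhibition of the receptor-coactivator binding signal exceeds about 50% in the single-dose screen, limit read from the data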
A number is an active result; - = inactive; . = no result given; [ ] = remark or other dose. An excerpt weighted towards active compounds, which were near 3.5% of everything screened.

SMILES	Mac1 fbg inh	CD11b adhes enh	ERa coact pot	FAK inh	ERa coact inh	ERb SRC1 inh
CCCCCOc1ccc(Br)cc1CSC(=N)N	105	-	.	.	.	.
COc1ccc(/C=N/n2cc(-c3ccccc3)nc2N)cc1	-	-	-	.	-	-
COc1nc(-c2ccc(Cl)cc2)ccc1-c1noc(-c2ccco2)n1	-	-	376	-	-	-
Cc1cc(/C=N/n2cnnc2)c(C)n1-c1ccc(OCc2ccc(F)cc2)cc1	-	-	-	-	-	-
Fc1ccccc1CNC(=S)Nc1cccc(C(F)(F)F)c1	-	-	.	.	.	.
Cc1cccc(NC(=O)c2c(O)c3cccc4c3n(c2=O)CC4)c1	.	.	216.6[fluorescence artefact?]	-	-	-
Cc1ccc(NC(=O)CN2C(=O)S/C(=C\c3cccn3C)C2=O)cc1	.	.	.	-	.	.
Cc1noc(C)c1CSc1nc2ccccc2nc1NS(=O)(=O)c1ccc(Cl)cc1	98	-	-	-	-	-
COc1ccc(-c2c(C#N)c(C)nc3c2C(=O)c2ccccc2-3)cc1	.	.	373	-	-	-
CCc1nc(N)nc(N)c1-c1ccc(Cl)cc1	.	.	246	.	-	-
CCCc1nnc2n1N=C(c1ccc(-c3cc(Cl)ccc3Cl)o1)CS2	.	.	-	-	73	-
Cc1noc(C)c1CSCC(=O)OCC(=O)Nc1sccc1C#N	-	-	-	-	55[fluorescence artefact?]	54
COC(=O)c1ccc(COc2ccc3c4c(c(=O)oc3c2)CCC4)o1	-	-	240[fluorescence artefact?]	-	-	-
COc1ccc(Cn2nnnc2C(c2ccccc2OC)N2CCC(C(N)=O)CC2)cc1 (stereo not given)	-	-	-	-	-	64
CCOC(=O)C1CCCN(C(=O)c2cc(-c3ccc(C)cc3)on2)C1 (stereo not given)	-	-	-	-	-	-
c1ccc(-c2cnnc(N3CCOCC3)n2)cc1	-	-	-	-	-	-
O=C(OCc1cccc2ccccc12)c1ccc2c(=O)[nH]c(CN3CCOCC3)nc2c1	-	-	-	-	-	-
CN(c1ccccc1C(=O)Nc1cccc(C(F)(F)F)c1)S(C)(=O)=O	-	-	-	-	-	-
c1ccc(Cc2nc3ccccc3n2Cc2ccccc2)cc1	-	-	.	-	.	.
CC(=O)OCC(=O)Nc1ccc(C(C)=O)cc1	.	.	-	-	-	-
O=C1NC(=S)SC1=C1CCCC1	-	-	-	-	-	56
CN(C)c1ccc(NC(=O)Cn2cc3c(n2)CCCC3)cc1	-	-	-	.	85[fluorescence artefact?]	95[fluorescence artefact?]
N#Cc1ccc(-c2cccnc2)nc1SCC(=O)Nc1sc2c(c1C#N)CCC2	-	-	-	.	85	66
CCn1c(-c2ccc(N)cc2)nc2ccccc21	-	-	-	-	-	-
CCC(=O)c1coc2ccc(O)cc12	.	.	-	-	67[fluorescence artefact?]	78[fluorescence artefact?]
SMILES	Mac1 fbg inh	CD11b adhes enh	ERa coact pot	FAK inh	ERa coact inh	ERb SRC1 inh
CSc1nc(N(CCO)CCO)c2sc3nc(-c4ccco4)c4c(c3c2n1)CCC4	-	-	-	.	81[fluorescence artefact?]	83[fluorescence artefact?]
Cc1cccc(N2CCN(C(=O)c3ccc4ncsc4c3)CC2)c1C	-	-	.	-	.	.
CCOC(=O)C1C(=O)OC2(CCCCC2)C1C(=O)OCC (stereo not given)	-	-	-	-	-	-
c1cncc(-c2nc(-c3ccco3)cs2)c1	-	-	-	-	-	60.4[fluorescence artefact?]
Cc1cc(C)c(C(=O)COc2cccnc2[N+](=O)[O-])cc1C	-	-	-	-	55[fluorescence artefact?]	89
COc1ccccc1CN1C(=O)CN(C2CCCC2)C(=O)C1c1ccc(F)cc1 (stereo not given)	-	-	-	-	-	-
O=C(c1cc2ccccc2oc1=O)N(Cc1cccs1)Cc1cccs1	.	.	-	-	-	-
Cc1ccc(-c2nnn(CC(=O)NC3CCCc4ccccc43)n2)cc1 (stereo not given)	.	.	-	-	-	-
O=C(Nc1nc(-c2cccs2)cs1)c1ccc(S(=O)(=O)N2CCCCC2)cc1	-	-	235	-	-	-
Clc1ccc2[nH]c3c(NCCCN4CCOCC4)ncnc3c2c1	-	-	-	-	-	-
CCc1nnc2sc(-c3ccc(NC(=O)c4ccc5c(c4)OCCO5)cc3)nn12	-	-	326	-	-	-
Brc1ccc(Nc2nc3ccccc3n3nnnc23)cc1	-	-	-	-	-	-
Cc1ccc(NC(=O)CN2C(=O)S/C(=C\c3ccc(-c4cccc(C(=O)O)c4C)o3)C2=O)cc1	-	-	250.1[fluorescence artefact?]	-	-	-
CCOC(=O)c1ccc(Nc2ncnc3c2cnn3C)cc1	-	-	-	-	-	72.1[fluorescence artefact?]
Cc1ccc2oc(-c3ccccc3)nc2c1	-	-	-	-	-	-
CCN(c1ccccc1)S(=O)(=O)c1cc(C(=O)Nc2ccc(F)c(F)c2)ccc1F	-	-	.	.	.	.
COc1cc(NC(=O)c2ccccc2)c(OC)cc1NC(C)=O	-	-	-	-	-	-
CCCOc1c(Cl)cc(/C=N/O)cc1OCC	-	-	-	-	-	-
CCC(=O)N1CCN(c2ccc(NC(=O)c3c(F)c(F)c(OC)c(F)c3F)cc2)CC1	-	-	-	-	-	-
CCc1nnc(NC(=O)CSc2nnc(-c3ccc(S(=O)(=O)N4CCCC4)cc3)n2CC)s1	.	.	-	-	-	53.6[fluorescence artefact?]
c1coc(-c2nc3c4c5c(sc4ncn3n2)CCCC5)c1	-	-	-	-	-	-
Cc1cc(C)n(-c2nc(N(c3ccccc3)c3ccccc3)nc(-n3nc(C)cc3C)n2)n1	.	.	-	-	-	-
CCOC(=O)c1cnc(SC)nc1Oc1cccc(NS(=O)(=O)c2ccccc2)c1	-	-	.	-	.	.
Cc1nc(NNC(=O)c2ccc([N+](=O)[O-])cc2)cc(-c2ccccc2)n1	-	-	204[fluorescence artefact?]	-	-	-
COc1cc(OC)cc(C(=O)OCc2cc3ccccc3[nH]c2=O)c1	-	-	499[fluorescence artefact?]	-	-	-
SMILES	Mac1 fbg inh	CD11b adhes enh	ERa coact pot	FAK inh	ERa coact inh	ERb SRC1 inh
O=C(COc1cccc(Cl)c1)Nc1nc(-c2ccc(S(=O)(=O)N3CCOCC3)cc2)cs1	.	.	202	-	-	-
CC(=O)c1sc(N2C(=O)c3oc4ccccc4c(=O)c3C2c2ccc(C)o2)nc1C (stereo not given)	.	.	-	.	64	-
COc1ccccc1OC(C)C(=O)Nc1nc(-c2ccc(S(=O)(=O)N3CCOCC3)cc2)cs1 (stereo not given)	-	-	263[fluorescence artefact?]	-	-	-
c1cncc(Nc2nc(-c3ccncc3)cs2)c1	-	-	-	.	-	-
COC(=O)c1cc(=O)n(CCc2ccc(OC)cc2)c(=Nc2ccc(F)c(Cl)c2)s1	-	-	-	-	-	-
CCc1ccc(N(C)S(=O)(=O)c2ccc3[nH]cc(C(=O)NCCN4CCOCC4)c(=O)c3c2)cc1	-	-	-	-	-	-
O=C(Cn1c(-c2cncs2)nc2ccccc21)NCCc1ccccc1	-	-	-	-	-	-
COc1cccc(-c2ccc(-c3noc(-c4cccs4)n3)c(OC)n2)c1	-	-	310[fluorescence artefact?]	-	-	-
COc1ccc(NC(=O)COC(=O)c2ccc(N3CCCC3=O)cc2)cc1OC	-	-	-	-	-	-
